Assay results from the supplement of paper PMC6555819.

Key:
Assay in all cases: PBM binding z-score (relative to random genomic background probes); higher = stronger binding; sequences stand for … in GC…GCGATTGACAGCGTAGAATGAAGG
[1] = system: RARb homodimer (NR concentration 270 nM)
Procedure, shortened: (§1)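 The probes on custom Agilent 4×180K protein-binding microarrays were double-stranded, with 34-nt variable regions bearing direct-repeat seeds, single-nucleotide variants, half-site ablations and random human genomic background sequences. Incubation lasted 1 h with ligand-free nuclear receptor dimers in PBS pH 7.4, 2% milk, 0.02% Triton X-100, 1 mM DTT, 0.2 mg/mL BSA and 0.4 mg/ml salmon testes DNA. Antibodies against each partner (one per run) detected bound dimers, and fluorescence scans were regression-normalized. Binding z-scores take the random background probes as reference.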

[2] = system: RARg:RXRa (NR concentration 270 nM, RXRa partner concentration 90 nM)
Procedure, shortened: as §1

[3] = system: RARg homodimer (NR concentration 270 nM)
Procedure, shortened: as §1

[4] = system: RXRa DBDmut IVT, anti-RXR (DBD mutation: RXRa K156A/R161A, NR concentration 90 nM)
Procedure, shortened: as §1

[5] = system: RXRa homodimer (NR concentration 180 nM)
Procedure, shortened: as §1

[6] = system: THRa:RXRa (NR concentration 90 nM, RXRa partner concentration 90 nM)
Procedure, shortened: as §1

[7] = system: THRa homodimer (NR concentration 90 nM)
Procedure, shortened: as §1

[8] = system: VDR:RXRa (NR concentration 270 nM, RXRa partner concentration 90 nM)
Procedure, shortened: as §1

[9] = system: VDR homodimer (NR concentration 270 nM)
Procedure, shortened: as §1

Sequence | PBM binding z-score [1] | PBM binding z-score [2] | PBM binding z-score [3] | PBM binding z-score [4] | PBM binding z-score [5] | PBM binding z-score [6] | PBM binding z-score [7] | PBM binding z-score [8] | PBM binding z-score [9]
CCTATTAGTTGACCATAAGGGCAAGCGAAGCTCG | 1.9 | 0.986 | 1.05 | 0.414 | 0.645 | 1.75 | 1.08 | 0.92 | 0.847
CCTATTGGGCCAAGGTCATTGATCAGTCAAAGCA | 3.15 | 3.81 | 3.22 | 1.62 | 3.07 | 3.6 | 2.3 | 3.29 | 3.13
ATCTCTAGGTATGACTCAGTTCAGTGAAGAACGC | 0.676 | 0.285 | 0.329 | 0.685 | 0.0899 | 0.451 | 0.83 | 1.01 | 1.5
CAAACTAGGTCACCGGAGGGTCAAAGTCCGCATG | 5.26 | 7.83 | 6.79 | 1.19 | 5.89 | 4.24 | 2.21 | 5.82 | 2.78
ATCACTAGGTAAAGTTCAGTGAAAGATCGATAGA | 2.57 | 2.32 | 2.39 | 1.44 | 1.55 | 1.24 | 0.158 | 1.21 | 2.29
CCGAATGGGGCAGAAAGGTTACCATACCATCCGG | 2.38 | 1.8 | 1.36 | -0.766 | 1.91 | 1.07 | -0.641 | 1.33 | -0.0198
TCTGCTAGGTCAGTTGGTTAGCTAACGAGCTGCC | 2.11 | 2.15 | 2.76 | 0.517 | 0.728 | 1.15 | -0.142 | 0.227 | -0.573
GCTAGATGGTCAGTAAAAGGTCACACACCGGTCG | 5.31 | 5.52 | 4.87 | 0.182 | 5.18 | 3.69 | 1.89 | 3.91 | 1.57
TCATATAGGTAAAAGGTGTAAGTCGGTGTGGTAA | 0.36 | 0.32 | 0.0311 | 1.55 | 0.644 | 0.0897 | -0.167 | 0.727 | 0.313
ACTAGCAGGCCAAGTTTGTGTCACTCAAACAAAG | 0.267 | 0.00878 | 0.0859 | -0.193 | -0.545 | -0.0341 | -0.316 | -0.313 | 0.051
TCTTGTAGATCAGCAGGCTAAGAAAGCTGGCCAA | -0.81 | -0.564 | -0.754 | 0.38 | -0.261 | -0.424 | -1.21 | -0.106 | -0.475
TCATATAGGTAAAAGCTGAAAGTCGGTGTGGTAA | -0.59 | -0.0558 | -0.318 | 1.45 | 0.496 | -0.258 | -0.715 | 0.748 | -0.102
ACTATTACTTGACTTAGGGCAACCGATACGACGC | 1.06 | 0.943 | 1.1 | 0.983 | 0.745 | 0.888 | 1.1 | 0.428 | 0.484
TCTATTAGTTGTTTAGGGCAACCGAAACAGCGGA | 0.623 | 0.681 | 0.7 | 0.754 | 0.557 | 1.07 | 0.864 | 0.707 | 0.463
TCTTGTAGATCAGCTGGTTAAGAAAGCTGGCCAA | -0.771 | -0.465 | -0.758 | 0.269 | -0.351 | -0.515 | -1.3 | -0.152 | -0.694
TCTATTAGTTGATTAGGGCAATCGAAACAGCGGA | 0.402 | 0.658 | 0.528 | 0.966 | 0.804 | 0.453 | 0.15 | 0.607 | 0.435
ACTTACGGGTCAACGAGGTTATAGCACGCGTATA | 3.53 | 5.57 | 5.3 | 2.71 | 6.39 | 4.01 | 1.25 | 7.63 | 3.96
GCATATAGGTAATACAAGGTGGAAGTCCGATTGT | -0.533 | 0.279 | 0.315 | 0.235 | 0.566 | 2.03 | -0.457 | -0.118 | -0.109
CGTCCAAGGTCATGGTCAGTGAAAGAGACTCGAA | 4.01 | 6.19 | 6.11 | 3.84 | 5.98 | 3.92 | 2.89 | 4.3 | 2.52
ATCGAAAGGTCGAGGTGAGTATCGAGAAAGGGAA | 2.53 | 4.33 | 4.51 | 0.532 | 4.17 | 2.65 | 0.543 | 2.57 | 0.173
TCTTGTACATCAATAGAGGTTAAGAAAGTGCGCT | 1.31 | 0.893 | 0.714 | 1.08 | 1.46 | 1.52 | -0.338 | 2.07 | -0.116
TCTAGTTGGTCTCGGAGGTCACACACGACGGGTA | 4.01 | 3.75 | 3.47 | 1.15 | 4.16 | 3.65 | 2.74 | 3.75 | 2.48
CGTCCAAAGTCAGAGAGGTCAGTGAATGCCGAGT | 4.21 | 2.98 | 3.26 | 1.16 | 2.65 | 2.72 | 0.954 | 4.38 | 2.12
ATATGTAGGTTAAGGGTCATTCACGTTGGTTCGC | 3.78 | 4.72 | 3.42 | 2.33 | 6.15 | 3.36 | 1.12 | 4.75 | 4.09
CTCGAAAGGTCGGTTGAGGTGAGGATACGGATAA | 2.54 | 3.23 | 2.94 | 0.698 | 2.43 | 5.04 | 2.21 | 2.29 | 0.231
TCTTGTAGATCAAAGGTTAAAAAAGCCGAAGCCT | 1.22 | 1.79 | 0.557 | 0.941 | 3.35 | 1.44 | -0.334 | 1.64 | 0.177
